Activity calls are given as the source filed them. The calls were made as follows: active = hit-call score of the fitted dose curve at least 0.9, where 1 is the maximum; inactive = score below 0.9.
test: ATG_GRE_CIS: Attagene CIS-FACTORIAL HepG2 Assay for human Glucocorticoid Response Elements (GRE) (AID 2282947); conditions: HepG2 GRE cis-reporter, Attagene multiplex mRNA; actives raise or lower the signal
Experimental: ATG_CIS is a cell-based, multiplexed-readout assay that uses HepG2, a human liver cell line, with measurements taken at 24 hours after chemical dosing in a 24-well plate.ATG_GRE_CIS is one of 52 assay component(s) measured or calculated from the ATG_CIS assay. It is designed to make measurements of mRNA induction, a form of inducible reporter, as detected with fluorescence intensity signals by Reverse transcription polymerase chain reaction (RT-PCR) and Capillary electrophoresis technology.Data from the assay component ATG_GRE_CIS was analyzed into 1 assay endpoint. This assay endpoint, ATG_GRE_CIS, was analyzed with bidirectional fitting relative to DMSO as the negative control and baseline of activity. Using a type of inducible reporter, measures of mRNA for gain or loss-of-signal activity can be used to understand the reporter gene at the transcription factor-level as they relate to the gene NR3C1. Furthermore, this assay endpoint can be referred to as a primary readout, because this assay has produced multiple assay endpoints where this one serves a reporter gene function. To generalize the intended target to other relatable targets, this assay endpoint is annotated to the nuclear receptor intended target family, where the subfamily is steroidal.
Human liver HepG2 cells are transiently transfected with multiple reporter transcription units (MRTUs) in 6-well plates using FuGene 6 reagent (Roche; 3 ml FuGene/1 mg DNA). The MRTU constructs are regulated by a cis-regulating element (promoter). […] A major difference between the CIS and TRANS system is that in CIS activities of endogenous TFs are measured, whereas the TRANS assay evaluates changes in activities of exogenous, chimeric NR-Gal4 proteins. […] At the end of 24 hour incubation, total RNA was isolated using TriZol reagent (Invitrogen). The isolated RNA is then reverse-transcribed using oligo(dT) primer and Mo-MLV reverse transcriptase (Invitrogen) with DNAse I (Ambion) treatment for 30 min. The one-tenth of the produced cDNA was amplified by PCR using Taq DNA polymerase (Invitrogen) and two reporter sequence-specific primers. The PCR products were fluorescently labeled by primer extension with 6-arboxyfluorescein (6-FAM) 5'-labeled reporter sequence-specific primer (2 min at 95 C, 20 s at 68 C and 10 min at 72 C) and these products were digested with 5U of HpaI (New England Biolabs) for 2h at 37 C. The fragments were purified using Qiaquick PCR columns (Qiagen), analyzed on an ABI 3130xL genetic analyzer (Applied Biosystems) with peak positions identified by using a set of X-rhodamine (ROX)-labeled MapMarker1000 molecular weight standards (BioVentures). The raw capillary electrophoresis data was processed using Attagraph software (Attagene).

SMILES | outcome | AC50
O=C(Cl)c1c(Cl)c(Cl)c(C(=O)Cl)c(Cl)c1Cl | inactive | 
CCCCCC[C@@H](O)C/C=C\CCCCCCCC(=O)OCC(O)CO (stereo not given in full) |  | 149 µM (active)
CC(C)COC(=O)CC(C(=O)OCC(C)C)S(=O)(=O)O (stereo not given) | inactive | 
O=C1c2ccccc2C(=O)c2cc(S(=O)(=O)O)ccc21 | inactive | 
CC(=O)OCc1ccccc1 | inactive | 
COCC(=O)O | inactive | 
CCCC(CC)c1ccccc1 (stereo not given) | inactive | 
CC1=NN(c2ccc(S(=O)(=O)O)cc2)C(=O)C1N=Nc1ccccc1 (stereo not given) | inactive | 
CCCCCCCCCCCCCC(=O)OC(C)C | inactive | 
CC(=O)C(C)C | inactive | 
CCCCOCCOC(=O)COc1ccc(Cl)cc1Cl | inactive | 
O=C(Oc1ccccc1)c1ccccc1O | inactive | 
Cc1cc(C)n(CO)n1 | inactive | 
c1ccc(Nc2cccc3ccccc23)cc1 | inactive | 
CC(C)c1cc(C(C)C)cc(C(C)C)c1 | inactive | 
CO[Si](CCCS)(OC)OC | inactive | 
C=C(C)C(=O)OCCCCCCCCCCCC | inactive | 
CCCCCCCO | inactive | 
CN1CCN(C)CC1 | inactive | 
N=C1C=CC(=C(c2ccc(N)cc2)c2ccc(N)cc2)C=C1 |  | 23.9 µM (active)

SMILES | outcome | AC50
CCCCCCCCCCCCc1ccc(O)cc1 | inactive | 
CCCCNC(=S)NCCCC | inactive | 
CC(CCC(=O)O)(c1ccc(O)cc1)c1ccc(O)cc1 | inactive | 
C=CC(=O)OCCCCCCOC(=O)C=C | inactive | 
CCC(C)c1ccccc1 (stereo not given) | inactive | 
c1ccc(-c2nc3ccccc3[nH]2)cc1 | inactive | 
C/C=C/C=C/CCCCCCCO | inactive | 
CCCCCCCC(=O)OCC(COC(=O)CCCCCCC)OC(=O)CCCCCCC | inactive | 
O=C1CCCCCCCCCCC1 | inactive | 
CCCCCC1=CCCC1=O | inactive | 
CCc1cccc(C)c1N(C(=O)CS(=O)(=O)O)C(C)COC (stereo not given) | inactive | 
CCCC1CCCC(=O)O1 (stereo not given) | inactive | 
CCc1occc(=O)c1O | inactive | 
N#Cc1ccc(C2CCCc3cncn32)cc1 (stereo not given) | inactive | 
CC(=O)OC1CCCCC1 | inactive | 
CCCCCCCC(=O)OCC | inactive | 
CCOC(=O)c1ccc(C)cc1 | inactive | 
CCC(C)N (stereo not given) | inactive | 
COC(Cc1ccccc1)OC | inactive | 
COC(=O)c1ccccc1C | inactive | 
